# Data as given in PubChem BioAssay AID2716 (Broad Institute, 2010).
# About 3,300 (1%) of roughly 320,000 compounds were called active. The list comes from a sample in which actives are over-represented; it also holds similar structures and randomly drawn compounds. Values without a mark were called inactive.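 The calls were made as follows: active = every valid replicate shows activation above 250% relative to neutral control wells; inactive = the rest, any valid replicate at or below 250%.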
# Assay: restored growth of temperature-sensitive Mot1-301 yeast – S. cerevisiae, ATP luminescence, 38.5C, SUMOylation pathway inhibitor project, primary screen (AID 2716);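 also: OY570 slx delta 5 strain wells were the positive control but not used for scaling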
# Conditions: S. cerevisiae Mot1-301 growth rescue, at 18.8 µM, stronger effect = higher value, percent above DMSO median, 100 means doubled
row,Compound,growth rescue
1,S=C(c1ccc(-c2ccccc2)o1)N1CCCCC1,32.2%
2,CC1=CC(=O)C=CC1(C)C(Cl)(Cl)Cl (stereo not given),385% (active)
3,CCOC(=O)c1ccccc1N1C(=O)C2Sc3[nH]c(=O)sc3C(/C=C/c3ccccc3)C2C1=O (stereo not given),0.0979%
4,Cc1ccc(N(C(=O)c2ccc(S(=O)(=O)N(C)C)cc2)C2C=CS(=O)(=O)C2)cc1 (stereo not given),-4.36%
5,Cc1ccc(Nc2cc(C)nc3c(C)ccc([N+](=O)[O-])c23)cc1,888% (active)
6,CCOc1ccc(C(C(=O)NC2CCCC2)N(C(=O)c2snc(C(N)=O)c2N)C2CCCC2)cc1 (stereo not given),922% (active)
7,COc1cc(CO)ccc1OCC(=O)Nc1cccc2ccccc12,314% (active)
8,CCN(CC)CCNCc1ccc(OCc2ccc(Cl)nc2)c(OC)c1,-8.12%
9,O=C(CN1C(=O)/C(=C/c2ccccc2F)Sc2ccccc21)NCc1cccnc1,-3.97%
10,COCCNC(=O)C(c1ccc(O)cc1)N(C(=O)CCC(=O)Nc1nccs1)c1ccc(C)cc1 (stereo not given),-11.3%
11,O=C(CP(=O)(c1ccccc1)c1ccccc1)N1CCOCC1,634% (active)
12,COc1ccc(C)cc1N(C(=O)Cn1nnc(-c2ccc(C)o2)n1)C(C(=O)NC1CCCC1)c1ccncc1 (stereo not given),-11.2%
13,Cc1cccc(C)c1NC(=O)N1CC(C)OC(C)C1 (stereo not given),-5.77%
14,Cc1ccc(CNC(=O)C(=O)c2cn(CC(=O)N3CCOCC3)c3ccccc23)cc1,279%
15,O=C(NCCN1CCOCC1)c1cccc(S(=O)(=O)Nc2ccc(F)cc2)c1,18.1%
16,COc1ccc(C)cc1NC(=O)C(Sc1ccccc1)c1ccccc1 (stereo not given),-9.29%
17,COC(=O)C1[C@H]2SC(C)(C)C(C(=O)OC)N2C(=O)N1Cc1nc2ccccc2s1 (stereo not given in full),-13.8%
18,COC(=O)c1cccc(N(C(=O)CNC(=O)c2cccs2)C(C(=O)NCC2CCCO2)c2ccc(OC)c(OC)c2)c1 (stereo not given),-4.04%
19,CC1(C)Cc2c(sc(NC(=O)C(=O)NCC3CCCO3)c2C(=O)O)CO1 (stereo not given),-46.3%
20,O=C(CCNC(=O)c1ccc([N+](=O)[O-])cc1)Nc1ccccc1N1CCOCC1,-1.52%
21,CC(C)(C)c1ccc(C(=O)NNC(=O)Cc2ccccc2)cc1,10.6%
22,CC1CN(C(=S)Nc2ccc(S(N)(=O)=O)cc2)CC(C)O1 (stereo not given),-5.04%
23,O=C(COC(=O)c1ccc(F)cc1)NCCCc1ccccc1,-3.97%
24,C=Cn1c(C(=O)O)ccc1-c1ccc(OC)cc1,6.91%
25,O=S(=O)(Nc1ncnc2sccc12)c1cccc(F)c1,5.08%
26,COC(=O)CCSc1nccn1Cc1ccccc1,-6.82%
27,COc1ccc(OC)c(NC(=O)CSc2nc(-c3ccccc3)cc(=O)[nH]2)c1,371%
28,CCN(CC)CCCNC(=O)c1cc2c(=O)[nH]c3ccc(C)cc3c2s1,6.48%

row,Compound,growth rescue
1,CCCCNC(=O)c1ccccc1NC(=O)c1ccccc1N(C)S(C)(=O)=O,-4.15%
2,CC(CNc1ccc([N+](=O)[O-])c2cccnc12)Nc1c([N+](=O)[O-])cc(C(F)(F)F)cc1[N+](=O)[O-] (stereo not given),469%
3,COc1ccc(Cl)cc1NC(=O)Cn1nc(-c2ccc(C)cc2)n(C)c1=S,283%
4,CC1(C)SC2C(NC(=O)COc3ccccc3)C(=O)N2C1C(=O)O (stereo not given),3.56%
5,O=C(Nc1ccc(-n2ccnc2P(=O)(O)c2ccccc2)cc1)c1ccccc1Br,46.7%
6,CCCc1cc(=O)oc2c(C)c(OCC(=O)N3CCC(C(=O)O)CC3)ccc12,10.4%
7,COc1ccc(CCNC(=O)CCC(=O)NC2CCCCC2)cc1OC,26.5%
8,COc1ccc(OC)c(CNC(=O)c2cc(=O)[nH]c3ccc(S(=O)(=O)N4CCCC4)cc23)c1,46.7%
9,COc1ccc(-c2cn(-c3ccc(C)cc3)c(=O)n2CC(=O)Nc2ccc(OC)c(OC)c2)cc1,737% (active)
10,CCCC[C@H]1COCCS(=O)(=O)N1Cc1cccc(Cl)c1,-7.4%
11,CCS(=O)(=O)N1CCCC(C(=O)NCCCN(C)Cc2ccccc2)C1 (stereo not given),2.83%
12,CC(C)Cc1nc(N2CCOCC2)c(C#N)c2c1CCC2,469% (active)
13,CN(C)/C(CN1CCCCC1)=C1\N=C(c2ccccc2)OC1=O,1740% (active)
14,Cc1sc2nc(CSCC(=O)NC3CCCCC3)[nH]c(=O)c2c1C,345% (active)
15,CC1Sc2ccc(C(=O)NCc3ccccc3Cl)cc2NC1=O (stereo not given),-10.2%
16,C=Cc1ccc(C(=O)N2CCCC(CCC(=O)N3CCN(c4ccccn4)CC3)C2)cc1 (stereo not given),-28.8%
17,Cc1cc(S(=O)(=O)c2cc3ccc(O)c(C)c3oc2=O)ccc1F,2.17%
18,Cc1cc(C)cc(C(=O)NC(CC(N)=O)c2ccc(N3CCC(N4CCCCC4)CC3)c([N+](=O)[O-])c2)c1 (stereo not given),855% (active)
19,CCOc1cc2[nH]c(=S)n(Cc3ccc(C(=O)N4CCN(C)CC4)cc3)c(=O)c2cc1OCC,-1.75%
20,Cc1cccc(N(CC(=O)Nc2ccc(-c3nc4ccc(C)cc4s3)cc2)S(C)(=O)=O)c1,-4.14%
21,O=C(NNC(=O)c1ccc(-n2cncn2)c([N+](=O)[O-])c1)c1ccccc1,126%
22,CCOc1c(OC)cc(C2C(C#N)=C(N)Oc3n[nH]c(-c4ccncc4)c32)cc1OC (stereo not given),365%
23,O=C(Nc1ccccc1)Nc1ccc(C(F)(F)F)cn1,-19.3%
24,Cc1cc(Nc2ccc(N3CCOCC3)cc2)c2cccc(C)c2n1,-0.464%
25,CC1=NC2(CCCc3c2no[n+]3[O-])N(O)C1(C)C (stereo not given),465% (active)
26,CSCCC(NC(=O)c1ccccc1)C(=O)N1CCCCCCC1 (stereo not given),-4.42%
27,Fc1ccccc1-c1cc2cc3c(cc2cn1)OCO3,579% (active)
